From PubChem BioAssay

Target: Fibroblast growth factor 2 (Homo sapiens) (UniProt P09038)
Test: basic fibroblast growth factor binding to printed compounds – biochemical, small-molecule microarray, 635/667 nm fluorescence, primary screen (AID 1133)
Settings: FGF2, fluorescence 635/667, higher = more signal

Sequence of Fibroblast growth factor 2 (Homo sapiens) (P09038 whole entry, looked up): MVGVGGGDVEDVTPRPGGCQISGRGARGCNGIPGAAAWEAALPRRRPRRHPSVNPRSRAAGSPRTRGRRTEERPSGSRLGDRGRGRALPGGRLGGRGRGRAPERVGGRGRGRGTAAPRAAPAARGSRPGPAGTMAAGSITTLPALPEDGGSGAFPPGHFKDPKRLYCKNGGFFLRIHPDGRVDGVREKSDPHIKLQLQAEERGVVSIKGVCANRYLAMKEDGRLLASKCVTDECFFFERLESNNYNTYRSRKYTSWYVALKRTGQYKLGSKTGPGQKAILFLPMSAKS

| SMILES | composite z-score |
| --- | --- |
| NCCCCCNC(=O)[C@@H]1C[C@@H]2C(=O)N3CCC[C@H]3C(=O)N2[C@@H]1c1cccc(OCCO)c1 | 0.878 |
| C=CC[C@]1(C(=O)NCc2ccccc2)N=C(c2ccc(OCCCO)cc2)O[C@H]1c1ccccc1 | -0.35 |
| COCCOC(=O)N1C(=O)[C@@]2(c3cc(C#CCNC(N)=O)ccc31)[C@H](c1ccc(O)cc1)N1[C@H](c3ccccc3)[C@H](c3ccccc3)OC(=O)[C@H]1[C@@H]2C(=O)N1CCCCCCC1 | 1.5 |
| O=C1[C@H]2[C@H]3[C@H](O)[C@H](O)CC(=NO[C@@H]4O[C@H](CO)[C@@H](O)[C@H](O)[C@H]4O)[C@@H]3CC[C@H]2C(=O)N1Cc1ccc2c(c1)OCO2 | 0.289 |
| O=C1[C@H]2[C@H]3[C@H](O)[C@H](O)CC(=NOCc4ccccc4)[C@@H]3CC[C@H]2C(=O)N1C1CCCCC1 | -0.45 |
| O=C1[C@H]2[C@H]3[C@H](O)[C@H](O)CC(=NO[C@@H]4O[C@H](CO)[C@@H](O)[C@H](O)[C@H]4O)[C@H]3CC[C@H]2C(=O)N1Cc1ccc2c(c1)OCO2 | -0.654 |
| O=C(NN=C1C[C@@H](O)[C@@H](O)[C@@H]2[C@@H]3C(=O)N(c4cccc(Oc5ccccc5)c4)C(=O)[C@@H]3CC[C@H]12)OCc1ccccc1 | 0.237 |
| CC(C)CON=C1C[C@@H](O)[C@@H](O)[C@@H]2[C@@H]3C(=O)N([C@@H](C)c4ccccc4)C(=O)[C@@H]3CC[C@H]12 | 1.18 |
| CC(=O)O[C@H]1C2=C(C(=O)[C@@H]3O[C@@H]31)[C@H]1C(C)O[C@@H]2[C@@]23C(=O)[C@@H]4O[C@@H]4[C@@H](O)C2=CO[C@H](C)[C@@H]13 (stereo partly specified) | 0.877 |
| CC(C)(C)N1C(=O)[C@H]2[C@H]3[C@H](O)[C@H](O)CC(=NOCc4ccccc4)[C@@H]3CC[C@H]2C1=O | 0.742 |
| O=C1[C@H]2[C@H]3[C@H](O)[C@H](O)CC(=NOC[C@@H](O)COCc4ccco4)[C@H]3CC[C@H]2C(=O)N1c1cccc(Oc2ccccc2)c1 | -0.701 |
| CC(C)=CCCC(C)=CCON=C1C[C@@H](O)[C@@H](O)[C@@H]2[C@@H]3C(=O)N(C[C@@H]4CCCO4)C(=O)[C@@H]3CC[C@@H]12 | 1.07 |
| Cc1ccc(S(=O)(=O)N[C@@H]2COC(=O)[C@H](C)COC(=O)CC=C[C@H]2C)cc1 | 0.98 |
| CCc1cc2c(nc1CC)CCN(CCC(C)=NO[C@@H](C)c1cc(-c3c(C)cc(C)cc3C)no1)C2 | -0.2 |
| CC(=O)OC[C@H]1O[C@@H](ON=C(C)CCN2CCc3nc(-c4ccccc4)c(-c4ccccc4)cc3C2)[C@H](OC(C)=O)[C@@H](OC(C)=O)[C@@H]1OC(C)=O | 1.19 |
| Cc1ccc(S[C@]2(C(=O)NCC(F)(F)F)CC(=O)N(Cc3ccccc3Cl)[C@@H]2c2ccc(CO)cc2I)cc1 | -0.624 |
| CO[C@@H]1COC(=O)CC=C[C@@H](C)COC(=O)[C@H](COCc2ccccc2)NC(=O)CC=C[C@H]1C | 1.73 |
| O[C@@H](Cc1ccccc1)[C@H]1C2C=CCCC(c3ccccc3)=C2CN1Cc1cccc(Cl)c1 (stereo partly specified) | 0.251 |

| SMILES | composite z-score |
| --- | --- |
| CC(=O)OC[C@H]1O[C@H](CCON=C[C@@H](C)[C@H](OCc2ccccc2)C(C)C)C=C[C@@H]1OC(C)=O | 0.274 |
| CC1(C)OCC(C(O)C2=CCCCC2=O)CO1 (stereo unspecified) | 0.938 |
| CO[C@@H]1COC(=O)CC=C[C@@H](C)[C@@H]2C=C[C@H](O)[C@@H](COC(=O)[C@H](C)NC(=O)CC=C[C@H]1C)O2 | 1.73 |
| CCCCCN1CC=CC23O[C@@H]4C=CCOC(=O)[C@@H]4[C@H]2C(=O)N(CCCCCCO)[C@@H]3C1=O (stereo partly specified) | -1.49 |
| COCCCNC(=O)[C@@]1(C)c2ccccc2C(=O)N(Cc2ccc(OC(F)(F)F)cc2)[C@H]1c1ccc(CO)cc1 | -0.553 |
| CC(C)[C@@H](OCc1ccccc1)[C@H](C)C=NO[C@H](C)c1cn([C@H](CO)Cc2ccccc2)nn1 | 0.446 |
| c1ccc(C2NCCc3c2[nH]c2ccccc32)cc1 (stereo unspecified) | 0.737 |
| O=C1NC(=O)C2C1C=CC(C(O)Cc1ccccc1)N2Nc1ccccn1 (stereo unspecified) | 0.512 |
| CCOC(=O)[C@H](Cc1ccccc1)NC(=O)CCC1CC(OC(=O)NCCc2ccc(F)cc2)CC2(CCCC(COC(=O)NCC(c3ccccc3)c3ccccc3)O2)O1 (stereo partly specified) | 0.563 |
| COCCOC(=O)N1C(=O)[C@@]2(c3cc(C#Cc4ccc(OC)cc4)ccc31)[C@H](C(=O)N1CCN(c3ncccn3)CC1)[C@H]1C(=O)O[C@H](c3ccccc3)[C@H](c3ccccc3)N1[C@@H]2c1ccc(OCCO)cc1 | 1.06 |
| CC(=O)OC[C@H]1O[C@@H](ON=C[C@@H](C)[C@H](OCc2ccccc2)C(C)C)[C@H](OC(C)=O)[C@@H](OC(C)=O)[C@@H]1OC(C)=O | 0.225 |
| COC(=O)CC=C[C@@H](C)[C@@H](C=NO[C@H](C)c1cn([C@@H]2COC[C@H]2O)nn1)OC | 0.796 |
| CC(CCN1CCc2nc(-c3ccccc3)c(-c3ccccc3)cc2C1)=NOC(C)CN1CCCCc2nc(C)c(C)cc21 (stereo unspecified) | 0.489 |
| CC(=O)OC[C@H]1O[C@H](C#CCCCc2ccccc2)C=C[C@@H]1OC(C)=O | 0.83 |
| CCOc1ccc(N2C(=O)/C(=C/C=C/c3ccccc3OC)S(=O)(=O)C2c2cccc([N+](=O)[O-])c2)cc1 (stereo unspecified) | 0.235 |
| COC(=O)[C@@H]1N=C(c2ccc(OCCCO)cc2)O[C@@H]1c1ccccc1N=[N+]=[N-] | -0.253 |
| CCN1C(=O)[C@H]2[C@H]3[C@H](O)[C@H](O)CC(=NOC(C)CN4CCCCc5nc(C)c(C)cc54)[C@@H]3CC[C@H]2C1=O (stereo partly specified) | 0.541 |
| CC(C)(C)OC(=O)CC[C@]1(C(N)=O)COC(c2ccc(OCCCO)cc2)=N1 | 1.13 |
